Test results published in PubChem BioAssay (NCATS).
Records with an inconclusive call do not appear. Unmarked numbers belong to inactive results. Calls of active or inactive are those of the source. The call rests on the fitted dose curve.

Each compound was assayed against Cytochrome P450 1A2 (Homo sapiens) (UniProt P05177) (assay: p450-cyp1a2 (AID 410;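 on activity change, negative = inhibition: -100% = full effect of reference inhibitor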)). Settings: recombinant CYP1A2, luciferin-ME demethylation, luminescence; series mostly up to 57 µM; activity change, negative = inhibition: at the top concentration.
Procedure: The P450 gene superfamily is involved in metabolism and the clearance of xenobiotics. This assay used human CYP1A2 to measure the demethylation of luciferin 6' methyl ether (Luciferin-ME; Promega-Glo) to luciferin. The luciferin is then measured by luminescence after the addition of a luciferase detection regeant. Luciferin-ME concentration in the assay was equal to its Km for CYP1A2.
NCGC Assay Protocol Summary:
Two uL of enzyme and substrate mix (final concentrations: 20nM CYP1A2, 100uM Luciferin-ME, 100mM KPO4) were dispensed into a white, solid bottom 1536-well microtiter plate. 23nL of compound was transferred by a pin tool. The plate was incubated at room temperature for 10 min. Two uL of an NADPH regeneration solution (Promega supplied reagent) was dispensed and the reaction was allowed to continue for 60 min at room temperature. Then the reaction was stopped by reconstituted detection reagent. After another 20 min of incubation the plate was read on the ViewLux (Perkin Elmer) at 60 sec exposure and 2x2 binning. This protocol was carried out with Promega-Glo reagents and further information can be found at http://www.promega.com/tbs/tb325/tb325.pdf. Data were normalized to the to AC100 inhibition (57 uM furafylline).
Potency means the concentration at half of the fitted maximal effect.

Sequence of Cytochrome P450 1A2 (Homo sapiens) (P05177 whole entry, looked up): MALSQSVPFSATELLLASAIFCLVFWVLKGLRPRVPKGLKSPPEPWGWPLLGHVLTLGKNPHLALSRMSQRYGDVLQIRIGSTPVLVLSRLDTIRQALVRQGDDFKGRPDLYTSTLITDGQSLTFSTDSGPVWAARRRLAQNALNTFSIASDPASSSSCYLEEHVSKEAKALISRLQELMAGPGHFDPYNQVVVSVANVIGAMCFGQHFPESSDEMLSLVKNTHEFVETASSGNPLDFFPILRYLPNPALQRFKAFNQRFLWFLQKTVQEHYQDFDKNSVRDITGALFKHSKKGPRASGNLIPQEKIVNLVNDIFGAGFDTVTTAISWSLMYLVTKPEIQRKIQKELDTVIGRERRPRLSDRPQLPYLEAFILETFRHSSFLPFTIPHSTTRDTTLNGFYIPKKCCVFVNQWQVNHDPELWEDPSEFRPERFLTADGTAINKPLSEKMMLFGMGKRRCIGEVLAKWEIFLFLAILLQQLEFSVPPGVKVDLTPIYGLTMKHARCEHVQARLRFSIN

Row | Compound | activity change, negative = inhibition [%] | Potency
1 | COc1ccccc1CN1CC[C@@]2(CCCN(C(=O)c3c(C)noc3C)C2)C1 | 12.4 | –
2 | Cn1cc(-c2nc3cncnc3n(-c3ccccc3)c2=O)c2ccccc21 | – | 1.58 µM (active)
3 | O=C(Oc1ccccc1)N1CCC2(CC1)CCN(c1ncccn1)CC2 | -11.3 | –
4 | CC(C)NC(=O)N1CCC2(CC1)CCN(C(=O)c1csnn1)CC2 | 8.8 | –
5 | O=c1cnc2cnc(Oc3cccc(Cl)c3)nc2n1Cc1ccc(F)cc1 | – | 15.8 µM (active)
6 | CS(=O)(=O)N1CCC[C@@]2(CCN(c3ccccn3)C2)C1 | -10.5 | –
7 | COCCNc1ccnc(-c2ccccc2CN(C)C)n1 | – | 5.01 µM (active)
8 | Cc1nc2cnc(N3CCOCC3)nc2n(C)c1=O | – | 6.31 µM (active)
9 | O=C(c1csnn1)N1CCC2(CC1)CCN(c1ncccn1)CC2 | 5.9 | –
10 | CCNc1ncc2nc(-c3cn(C)c4ccccc34)c(=O)n(Cc3cccc(OC)c3)c2n1 | – | 12.6 µM (active)
11 | c1ccc2c(N3CCNCC3)nc(-c3ccc4c(c3)OCO4)nc2c1 | – | 12.6 µM (active)
12 | COCCNc1ccnc(-c2ccccc2C(F)(F)F)n1 | – | 20 µM (active)
13 | c1csc(CNc2ccnc(-c3ccoc3)n2)c1 | – | 1 µM (active)
14 | COc1ccc(-n2c(=O)c(-c3cccs3)nc3cnc(OC)nc32)cc1 | – | 5.01 µM (active)
15 | COc1cccc(Cn2c(=O)c(-c3cc(F)cc(F)c3)nc3cnc(N(C)C)nc32)c1 | -19.4 | –
16 | COc1ccccc1-c1cc(NCc2ccccc2)ncn1 | – | 2.51 µM (active)
17 | N#CCCn1c(=O)cnc2cnc(N3CCOCC3)nc21 | – | 10 µM (active)
18 | Cc1noc(C)c1-c1nccc(NCc2cccnc2)n1 | – | 0.158 µM (active)
19 | CN(C)c1ncc2ncc(=O)n(C3CC3)c2n1 | – | 3.16 µM (active)
20 | Cc1noc(C)c1-c1cc(Nc2ccc(F)cc2)ncn1 | – | 0.501 µM (active)

Row | Compound | activity change, negative = inhibition [%] | Potency
21 | CC(C)CN(C)c1nc(N)c(C(=O)N=C(N)N)nc1Cl | – | 0.794 µM (active)
22 | COc1ccccc1CN1CC[C@@]2(CCCN(S(C)(=O)=O)C2)C1 | -14.3 | –
23 | COCCn1c(=O)c(-c2ccc(OC)cc2)nc2cnc(N3CCNCC3)nc21 | – | 6.31 µM (active)
24 | CN(C)c1ncc2nc(-c3cc(F)cc(F)c3)c(=O)n(C[C@H]3CCCO3)c2n1 | – | 0.0794 µM (active)
25 | CC(C)NC(=O)N1CCCC2(CCN(C(=O)c3cccc(F)c3)CC2)C1 | 19 | –
26 | O=C(Nc1ccccc1)N1CCC2(CC1)CCN(C(=O)c1cnccn1)CC2 | -20.1 | –
27 | COc1ncc2nc(C)c(=O)n(C3CC3)c2n1 | – | 3.98 µM (active)
28 | c1nc(NC2CCNCC2)c2cc(-c3ccc4c(c3)OCO4)ccc2n1 | – | 12.6 µM (active)
29 | COc1ccccc1-c1cncnc1NCc1cccnc1 | – | 6.31 µM (active)
30 | O=C(Nc1cccc(F)c1)N1CCCC2(CCNCC2)C1 | -9.3 | –
31 | COc1ccc(NC(=O)N2CC[C@@]3(CCCN(C(=O)c4csnn4)C3)C2)cc1 | -9 | –
32 | COc1ccc(C(=O)N2CCC3(CC2)CN(c2ccncc2)C3)cc1 | -5.4 | –
33 | O=c1cnc2cnc(Nc3ccccc3)nc2n1C1CC1 | – | 0.631 µM (active)
34 | COCC(=O)N1CCC[C@@]2(CCN(C(=O)Nc3cccc(F)c3)C2)C1 | 0.7 | –
35 | CNc1ccnc(-c2ccccc2OC)n1 | – | 5.01 µM (active)
36 | CC(C)NC(=O)N1CCCC2(CCN(C(=O)c3ccncc3)CC2)C1 | -0.5 | –
37 | N#Cc1cccc(-c2nc3cnc(N4CCOCC4)nc3n(C3CC3)c2=O)c1 | – | 2.51 µM (active)
38 | CCNc1ncc2nc(-c3ccccc3)c(=O)n(Cc3cccs3)c2n1 | – | 0.316 µM (active)
39 | Cc1cccc(CNc2ncncc2-c2ccc3c(c2)OCO3)c1 | – | 0.126 µM (active)
40 | O=c1c(-c2cc(F)cc(F)c2)nc2cnc(N3CCOCC3)nc2n1C1CC1 | – | 1 µM (active)
